TDP1 cell CPT = growth inhibition of DT40 Tdp1-/-;hTDP1 cells with camptothecin (screen for TDP1 inhibitors) | chicken DT40 Tdp1-/-;hTDP1 cells + 20 nM CPT, ATP luminescence, 48 h | Potency, µM (doses to about 46.2 µM), usual class: inhibitors | 12% of 420,000 active | AID 686979; also: nearly all actives have a fitted effect of over 55% in size
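Cell growth measured by CellTiter-Glo luminescence after a minimum 48 h, 37 C compound exposure with 20 nM CPT in Tdp1-knockout DT40 cells stably expressing hTDP1, seeded 400/well; qHTS titration format.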
DT40 TDP1 no CPT = qHTS for Inhibitors of human tyrosyl-DNA phosphodiesterase 1 (TDP1): qHTS in cells in absence of CPT | DT40 Tdp1-/- hTDP1 cells, no CPT, ATP luminescence, 48 h | Potency, µM (highest dose often 46.2 µM), most hits filed as inhibitors | 15% of 420,000 active; also: nearly all actives have a fitted effect of over 55% in size
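Compound effects on proliferation are scored in DT40 Tdp1-/-;hTDP1 cells in the absence of CPT. ATP levels (CellTiter-Glo luminescence) are recorded after a ≥48 hr, 37 °C incubation.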
uPA surface inh = inhibitors of cell surface uPA generation; cell surface uPA generation assay, qHTS; Potency, µM (titrated, usually from 38.3 µM), usual class: inhibitors; 0.31% of 330,000 active; AID 540303; active = well fitted inhibition curve with a large enough effect; inconclusive = small, poorly fitted or top-dose-only effect; inactive = no such curve, though single readings can be large or run the other way; tested in mouse RAW 264.7 cells; also: nearly all actives have a fitted effect of over 55% in size
HT1080 IDH1KD tx = HT-1080 IDH1 knockdown cell toxicity (counter line); HT-1080 IDH1 knockdown viability, ATP luminescence, 48 h; Potency, µM (highest dose often 46.1 µM), usual class: cytotoxic; 2% of 360,000 active; AID 686971
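Knockdown cells (IDH1KD HT-1080) received compounds 2 h after plating at 750 cells/well and were kept 48 h at 37 °C in 5% FBS RPMI. A CellTiter-Glo luminescence read gave % activity for curve fitting.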
HT1080NT lethal = kills 2HG-producing HT-1080-NT fibrosarcoma cells. 1.6% of 360,000 active. HT-1080-NT fibrosarcoma viability, CellTiter-Glo ATP luminescence, 48 h. AID 686970. Potency, µM (top dose mostly 46.1 µM), actives largely listed as cytotoxic;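 also: NT is the 2HG producing partner of a matched IDH1 knockdown line; nearly all actives have a fitted effect of over 55% in size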
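Fibrosarcoma NT cells, 750 per well in 5% FBS RPMI, were exposed to compound for 48 hours. Viability: CellTiter-Glo luminescence.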
IL-1B inflam inh = inflammasome signaling inhibition, IL-1 beta readout; 4.7% of 360,000 active; AID 743279; activity change, % at 57.5 µM; THP-1 LPS/ATP IL-1B secretion, AlphaLISA, 16 h; hits give low values; in the data active = activity change below about -50%; inconclusive = mostly about -30% to -49%
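THP-1 cells pretreated 1 hr with compounds (up to 57.5 uM final), then stimulated with LPS (250 ng/mL final) plus ATP (1.25 mM final); secreted IL-1B measured by AlphaLISA after 16 hr, decreased signal indicating inhibition.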
Each line names hits and unclear results; the compound was inactive in the other large screens. Compounds with a hit are over-represented: about 19% of the library has one in this group of screens. Unless noted, calls follow the shape of the dose curve; as a rule, active = well fitted curve in the direction sought with a large enough effect; inconclusive = small, poorly fitted or top-dose-only effect, or another doubt; inactive = no such curve, though single readings can be large; an effect the other way counts as inactive or inconclusive.

COC(=O)CNC(c1ccccc1)c1cc(Br)ccc1NC(=O)OCc1ccccc1 (stereo not drawn)	DT40 TDP1 no CPT inconclusive
CCCCC(=O)Nc1nnc(S(=O)(=O)N(C)Cc2ccccc2)s1	none (no result: uPA surface inh, HT1080 IDH1KD tx, HT1080NT lethal, IL-1B inflam inh)
CCOc1ccc(OCc2ccc(C(=O)N/N=C(\C)c3ccccn3)cc2)cc1	TDP1 cell CPT 0.92µM, DT40 TDP1 no CPT 0.651µM, HT1080 IDH1KD tx inconclusive, HT1080NT lethal inconclusive
Cc1cc(C(=O)N2CCOCC2)n(-c2ccccc2)n1	none
CCC(NC(=O)c1cc(COc2ccc(C)nc2)on1)c1ccc(C)cc1 (stereo not drawn)	TDP1 cell CPT 16µM, DT40 TDP1 no CPT inconclusive, HT1080NT lethal inconclusive
COCC(C)n1c(C)cc(C(=O)CSc2nc(C)c(C)c(C)n2)c1C (stereo not drawn)	TDP1 cell CPT inconclusive, DT40 TDP1 no CPT 15µM
Cc1cc2oc3ccc(NCCCn4ccnc4)cc3c(=O)c2cc1C	TDP1 cell CPT inconclusive, DT40 TDP1 no CPT 15µM, uPA surface inh inconclusive, HT1080 IDH1KD tx inconclusive, HT1080NT lethal inconclusive
COc1ccccc1N1CCN(c2ccc3c(c2)S(=O)(=O)c2cccc(C(=O)NCC4CC4)c2C3=O)CC1	TDP1 cell CPT 18.4µM, DT40 TDP1 no CPT 7.31µM (no result: uPA surface inh)
COCCNC(=O)C1(C)CCN(C(=O)c2ccc(OC)c(F)c2)C1 (stereo not drawn)	none (no result: uPA surface inh)
CC1Cc2ccccc2N1C(=O)CN1CCC(n2nnc3cc(C(F)(F)F)ccc32)CC1 (stereo not drawn)	TDP1 cell CPT inconclusive, DT40 TDP1 no CPT 23.1µM, IL-1B inflam inh -57.8
Cc1cccc(N2CC(C(=O)Nc3ccc(S(=O)(=O)N4CCCCC4)cc3)CC2=O)c1C (stereo not drawn)	TDP1 cell CPT inconclusive, DT40 TDP1 no CPT inconclusive, IL-1B inflam inh inconclusive
O=C(NCc1cccs1)C(=O)NCC(c1ccco1)N1CCN(c2ccc(F)cc2)CC1 (stereo not drawn)	TDP1 cell CPT inconclusive, DT40 TDP1 no CPT 23.1µM
O=C(NC1CCN(Cc2ccc(Cl)cc2)CC1)c1cn(-c2ccccc2)nc1-c1cccnc1	TDP1 cell CPT 16µM, DT40 TDP1 no CPT inconclusive, uPA surface inh inconclusive, IL-1B inflam inh inconclusive
Cc1nc(C(=O)NNC(=O)c2c(-c3c(Cl)cccc3Cl)noc2C)cs1	TDP1 cell CPT inconclusive, DT40 TDP1 no CPT 16.4µM, HT1080 IDH1KD tx inconclusive, HT1080NT lethal inconclusive
Cc1ccccc1C(=O)Nc1cccc(NC(=O)c2ccc(F)cc2)c1	DT40 TDP1 no CPT inconclusive, IL-1B inflam inh -50
O=C(COc1ccccc1C(=O)Nc1ccccc1)NC1CCCCC1	TDP1 cell CPT inconclusive, DT40 TDP1 no CPT inconclusive (no result: uPA surface inh, IL-1B inflam inh)
Cc1nn(-c2ccccc2)c2c1c(C)c(CCC(=O)N1CCOCC1)c(=O)n2C	TDP1 cell CPT 23.1µM, DT40 TDP1 no CPT inconclusive
O=C(COc1ccccc1)N1CCN=C1SCc1ccc(F)cc1	IL-1B inflam inh -97
Cc1nc(NCCCN2CCOCC2)c2cnn(-c3ccccc3)c2n1	none
Cc1ccc(Cn2c(=O)n(CC3CCC(C(=O)N4CCOCC4)CC3)c(=O)c3sccc32)cc1 (stereo not drawn)	TDP1 cell CPT 21µM, DT40 TDP1 no CPT 16µM (no result: uPA surface inh, HT1080 IDH1KD tx, HT1080NT lethal, IL-1B inflam inh)
CCOC(=O)N1CCC(N2C(=O)c3ccccc3C2Nc2cc(C)cc(C)c2)CC1 (stereo not drawn)	TDP1 cell CPT inconclusive, DT40 TDP1 no CPT 14.6µM
CC(C)Cn1c(N)c(C(=O)COC(=O)C2CC(=O)N(Cc3ccccc3Cl)C2)c(=O)n(C)c1=O (stereo not drawn)	TDP1 cell CPT inconclusive, DT40 TDP1 no CPT 16µM, HT1080NT lethal inconclusive, IL-1B inflam inh -61
C[C@@H]1CN([C@@H](C)CO)S(=O)(=O)c2ccc(Br)cc2O[C@H]1CN(C)C(=O)Nc1ccc(C(F)(F)F)cc1	TDP1 cell CPT inconclusive, DT40 TDP1 no CPT inconclusive, HT1080 IDH1KD tx inconclusive, HT1080NT lethal inconclusive (no result: uPA surface inh)
CN(C(=O)CC1C(=O)NCCN1Cc1ccc(F)c(F)c1)C1CCOCC1 (stereo not drawn)	none
COc1ccccc1N1CCN(C(=O)Cn2c(=O)n3nc(-c4cccc(F)c4)nc3c3ccccc32)CC1	none (no result: uPA surface inh, HT1080 IDH1KD tx, HT1080NT lethal, IL-1B inflam inh)
COc1ccc(CN2C(=O)CCCC2(C)c2nc3ccccc3[nH]2)cc1 (stereo not drawn)	none (no result: uPA surface inh)
